The values that follow come from PubChem BioAssay.

SMILES strings stand for the structures. Activity calls are given as the source filed them.

Test [1] deals with Human papillomavirus type 1a protein E7 (residues 44-93). Briefly: HPV1a E7 fragment binders on microarrays, primary screen, biochemical, small-molecule microarray, residues 44-93, 635 nm fluorescence (AID 1108).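 Note: E7 fragment applied at 1 µg/mL in TBST for 1 h at 4 C; score combines spot fluorescence with its signal to noise ratio.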 The settings on record: small-molecule microarray binding, fluorescence 635 nm; higher = more signal.
Test [2] can be described thus: modulators of HCV replicon luciferase signal, primary screen, HCV replication inhibitor project, Huh7 cells, luciferase reporter (AID 1109).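 Note: huh7 hepatoma cells harbouring a luciferase neomycin HCV replicon reporter; luciferase luminescence as measure of HCV replicon replication; test concentration not given here.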 The settings on record: 48 h, higher = more signal. For orientation: A replicon is a self-replicating genome or part of one, used to study replication in cells.
Test [3] addresses Left-right determination factor 2 (Homo sapiens) (UniProt O00292). Briefly: LEFTY2 binders on small-molecule microarrays, primary screen, biochemical, small-molecule microarray, 635 nm fluorescence scan (AID 1110). The settings on record: LEFTY2 binding, higher = more signal.
For test [4], the target named is Calmodulin-1 (Homo sapiens) (UniProt P0DP23). The experiment in a line: CALM1 binders on microarrays, EGTA buffer, profiling panel, biochemical, small-molecule microarray, Cy5-labelled CALM1 (AID 1111).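 Note: labelled calmodulin applied in Tris saline Tween buffer holding calcium plus EGTA and DTT.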 The settings on record: Cy5-CALM1 binding fluorescence, higher = more signal.
For test [5] the target is unchanged. The experiment in a line: calcium-bound CALM1 binders on microarrays, profiling panel, artefact control for SMM control-protein annotation, biochemical, small-molecule microarray, Cy5-labelled CALM1, plus calcium (AID 1112).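 Note: score merges spot fluorescence with signal to noise from triplicate slides.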 The settings on record: Cy5-CALM1 binding fluorescence, higher = more signal.
The nature of test [6]: small-molecule microarray binders of probe aWnt5a, primary screen, biochemical, biotinylated probe, 635/667 nm fluorescence (AID 1113).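 Note: score merges 667 nm fluorescence intensity with signal-to-noise per printed feature.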 Conditions: higher = more signal.
A short description of test [7]: small-molecule microarray binders of probe aShh, primary screen, biochemical, biotinylated probe, 635/667 nm fluorescence (AID 1114).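 Note: probe is biotin-labelled aShh protein from a stem cell growth factor screen; measures binding of labelled protein to compounds printed on the slide; score merges feature fluorescence at 667 nm with signal-to-noise.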 Conditions: higher = more signal.
Test [8] is described as follows: small-molecule microarray binders of probe aNog, primary screen, biochemical, biotinylated probe, 635/667 nm fluorescence (AID 1115).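 Note: probe is biotinylated aNog protein used at 0.15 µg/mL for 1 h at 4 C; z-score combines 667 nm fluorescence of each spot with its signal to noise.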 The settings on record: higher = more signal.
The target in test [9] is Torsin-1A-interacting protein 1 (Homo sapiens) (UniProt Q5JTV8). Briefly: LAP1 binders from COS7 cell lysate, primary screen, small-molecule microarray, 635/667 nm fluorescence (AID 1116). Conditions: COS7-hLAP1 lysate binding, 635 nm fluorescence, higher = more signal.
Test [10] concerns the target Alpha-bungarotoxin (Bungarus multicinctus) (UniProt P60615). Briefly: alpha-bungarotoxin binders on microarray, profiling panel, artefact control for SMM control protein annotation, biochemical, small-molecule microarray, Alexa647 label, 635/667 nm fluorescence (AID 1117). The settings on record: alpha-BTX-A647 binding fluorescence, higher = more signal.
In another test the target is Albumin (Bos taurus) (UniProt P02769). Briefly: bovine serum albumin binders on microarray, profiling panel, artefact control for SMM control protein annotation, biochemical, small-molecule microarray, Alexa647 label, 635/667 nm fluorescence (AID 1118).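 Note: score merges 667 nm emission intensity and signal-to-noise per printed compound spot.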 Conditions: BSA-A647 binding, fluorescence 635 nm, higher = more signal.
A short description of test [11]: small-molecule microarray binders of probe aXIP, primary screen, biochemical, NeuroSMM set, 635/667 nm fluorescence (AID 1119).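 Note: probe is the protein aXip251-270 applied at 1 µg/mL to compound-printed slides; binding of probe to printed compounds measured as 667 nm fluorescence plus signal to noise.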 The settings on record: higher = more signal, called active from +8 up or from −8 down.
Test [12] can be described thus: small-molecule binders of probe aNOTCH3, primary screen, biochemical, small-molecule microarray, 635/667 nm fluorescence (AID 1120).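 Note: probe is a biotin-tagged antibody raised against NOTCH3 rather than NOTCH3 protein; score merges spot fluorescence near 667 nm with spot signal to noise.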 Conditions: higher = more signal.
The nature of test [13]: small-molecule binders of probe aNOTCH2, primary screen, biochemical, small-molecule microarray, 635/667 nm fluorescence (AID 1121).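 Note: score merges feature fluorescence read at 667 nm with its signal to noise.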 The settings on record: higher = more signal.
The target in test [14] is Carbonic anhydrase 2 (Homo sapiens) (UniProt P00918). The experiment in a line: CAII small-molecule binders, profiling panel, biochemical, small-molecule microarray, Alexa647-labelled CAII (AID 1122). The settings on record: CAII-A647 binding fluorescence, higher = more signal.
A short description of test [15]: COS7 lysate on small-molecule microarray, probe aHis, 635 nm (AID 1123).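 Note: z-score combines 667nm fluorescence intensity with signal-to-noise per printed compound spot.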 The settings on record: COS7 cell lysate, fluorescence, higher = more signal.
Test [16] is described as follows: compound binding in COS7 lysate, probe aLAP1, primary screen, cell lysate, small-molecule microarray (AID 1124).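 Note: lysate comes from COS7 cells expressing LAP1 and is applied at 0.3 µg/mL; score merges spot fluorescence near 667 nm with signal-to-noise over triplicate slides.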 Conditions: probe aLAP1, fluorescence, higher = more signal.
For a further test, the system named is Sam68 (KHDRBS1). The experiment in a line: Sam68 small-molecule binders, primary screen, biochemical, small-molecule microarray, 635 nm fluorescence (AID 1125).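 Note: score merges 667 nm channel intensity with signal to noise over triplicate slides.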 The settings on record: small-molecule microarray binding, higher = more signal.
In test [17] the test system is Chordin-like protein 2 (CHRDL2). Briefly: CHRDL2 small-molecule binders, primary screen, biochemical, small-molecule microarray, 635 nm fluorescence (AID 1126).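 Note: printed compound slides probed with Chrdl2 protein at 4 µg/mL for 1 h at 4 C; score merges 667 nm emission intensity with signal to noise over three replicate slides.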 Conditions: small-molecule microarray binding, fluorescence 635 nm; higher = more signal.
For test [18], the target named is Concanavalin-A (Canavalia ensiformis) (UniProt P02866). Briefly: ConA small-molecule binders, primary screen, artefact control for SMM control protein annotation, biochemical, small-molecule microarray, Alexa647 label, 635 nm (AID 1127).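 Note: z combines 667 nm emission intensity with signal-to-noise across three replicate slides.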 Conditions: ConA-A647 binding fluorescence, higher = more signal.
Concanavalin-A (Canavalia ensiformis), sequence (P02866 whole entry, looked up): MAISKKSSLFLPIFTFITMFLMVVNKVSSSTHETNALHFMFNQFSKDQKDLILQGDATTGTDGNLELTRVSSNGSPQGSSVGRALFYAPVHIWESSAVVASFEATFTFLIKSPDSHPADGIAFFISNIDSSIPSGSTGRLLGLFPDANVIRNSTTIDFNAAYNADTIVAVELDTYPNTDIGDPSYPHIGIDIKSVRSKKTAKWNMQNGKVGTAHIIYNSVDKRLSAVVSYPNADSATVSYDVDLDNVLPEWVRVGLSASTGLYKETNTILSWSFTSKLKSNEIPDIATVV

Albumin (Bos taurus), sequence (P02769 whole entry, looked up): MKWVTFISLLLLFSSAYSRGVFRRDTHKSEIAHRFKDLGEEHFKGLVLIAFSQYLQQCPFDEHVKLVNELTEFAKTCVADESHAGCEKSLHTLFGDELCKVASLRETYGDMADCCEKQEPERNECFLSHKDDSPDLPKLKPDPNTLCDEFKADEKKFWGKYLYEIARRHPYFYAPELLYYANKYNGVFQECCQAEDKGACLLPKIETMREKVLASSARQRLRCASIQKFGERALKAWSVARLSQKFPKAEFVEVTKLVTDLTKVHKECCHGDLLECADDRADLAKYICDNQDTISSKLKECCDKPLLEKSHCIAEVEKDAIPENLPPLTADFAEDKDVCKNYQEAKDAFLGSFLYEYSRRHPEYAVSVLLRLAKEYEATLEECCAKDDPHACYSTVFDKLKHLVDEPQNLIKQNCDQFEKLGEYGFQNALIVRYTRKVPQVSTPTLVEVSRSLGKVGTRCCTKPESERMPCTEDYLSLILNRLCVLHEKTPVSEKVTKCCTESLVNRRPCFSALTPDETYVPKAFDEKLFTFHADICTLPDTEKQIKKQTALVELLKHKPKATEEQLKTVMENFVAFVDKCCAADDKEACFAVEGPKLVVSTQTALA
Torsin-1A-interacting protein 1 (Homo sapiens), sequence (Q5JTV8 whole entry, looked up): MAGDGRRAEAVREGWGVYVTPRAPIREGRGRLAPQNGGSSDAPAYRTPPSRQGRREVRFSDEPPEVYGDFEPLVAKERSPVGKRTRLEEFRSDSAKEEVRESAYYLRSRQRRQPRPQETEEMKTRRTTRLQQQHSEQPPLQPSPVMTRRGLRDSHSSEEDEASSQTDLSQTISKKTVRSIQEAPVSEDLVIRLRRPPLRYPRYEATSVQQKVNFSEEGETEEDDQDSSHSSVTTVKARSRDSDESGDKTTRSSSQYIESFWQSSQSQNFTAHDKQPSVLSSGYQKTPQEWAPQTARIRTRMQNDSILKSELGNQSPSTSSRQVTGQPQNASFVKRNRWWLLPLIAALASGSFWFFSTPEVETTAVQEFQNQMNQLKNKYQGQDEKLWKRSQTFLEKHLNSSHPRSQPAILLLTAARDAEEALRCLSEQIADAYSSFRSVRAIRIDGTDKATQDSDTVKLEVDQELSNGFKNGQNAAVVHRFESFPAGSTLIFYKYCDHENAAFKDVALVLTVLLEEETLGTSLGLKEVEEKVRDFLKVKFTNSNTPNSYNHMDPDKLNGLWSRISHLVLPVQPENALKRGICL
Alpha-bungarotoxin (Bungarus multicinctus), sequence (P60615 whole entry, looked up): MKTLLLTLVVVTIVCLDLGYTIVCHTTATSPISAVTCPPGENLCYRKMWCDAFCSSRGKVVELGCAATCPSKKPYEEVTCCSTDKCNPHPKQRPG
Left-right determination factor 2 (Homo sapiens), sequence (O00292 whole entry, looked up): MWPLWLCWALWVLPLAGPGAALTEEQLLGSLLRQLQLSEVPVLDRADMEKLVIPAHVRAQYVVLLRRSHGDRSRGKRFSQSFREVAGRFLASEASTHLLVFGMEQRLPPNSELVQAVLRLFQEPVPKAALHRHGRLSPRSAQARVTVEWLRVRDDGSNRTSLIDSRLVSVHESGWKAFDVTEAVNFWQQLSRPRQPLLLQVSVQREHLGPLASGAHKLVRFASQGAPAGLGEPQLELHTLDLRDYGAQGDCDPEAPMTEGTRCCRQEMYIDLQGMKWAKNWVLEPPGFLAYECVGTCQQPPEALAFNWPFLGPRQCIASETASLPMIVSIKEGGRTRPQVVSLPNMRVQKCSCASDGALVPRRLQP

On to `O=C1C2C=CC(C(O)C3CC=CCC3)N(n3cnnc3)C2C(=O)N1Cc1ccccc1` (stereo not given), for which the composite z-score in test [1] was -0.318; in test [3] it was -0.49; in test [4] it was -0.292; in [5], -0.92; in [6], -0.154; in test [7] it was 0.0684. In addition, the composite z-score in test [8] is 0.336; in [9] it was 0.752; in test [10], 0.365; with Albumin (Bos taurus), -0.952; in [12] it was -0.213; in test [13] it was -0.202. Besides, the composite z-score in test [14] is 0.903; in test [15], 0.233; in [16] it was 1.34; in the test with Sam68 (KHDRBS1) it was 0.185; in [17] it was -1.69; in test [18] it was -0.137. In test [2], the z-score is -0.151. In addition, the composite Z-score in [11] was 0.241 (inactive).

In the case of `O=C(NCC(O)CO)[C@@]1(Cc2ccccc2)COC(c2ccc(OCCCO)cc2)=N1` (stereo not given in full), the composite z-score in test [1] was 0.422; in [3], -0.483; in test [4], 0.77; in test [5], 1.11; in test [6], -0.0704; in test [7] it was -0.283. Besides, the composite z-score in test [8] is -0.134; in test [9], 0.561; in [10], -0.363; with Albumin (Bos taurus), 0.536; in [12], -0.0984; in test [13], -0.189. Also, the composite z-score is 0.738 in test [14]; 0.737 in test [15]; -0.192 in test [16]; -0.274 in the test with Sam68 (KHDRBS1); -0.445 in test [17]; -1.4 in test [18]. In addition, in test [2], the z-score was -0.992. For the same molecule, in [11], the composite Z-score was -0.936 (inactive).

For `O=C(N1CCCCC1)[C@]1(CCS(=O)(=O)c2ccccc2)N=C(c2ccc(OCCCO)cc2)O[C@@H]1c1ccccc1`, the composite z-score in [1] worked out at 0.876; in [3], 0.101; in test [4], 1.91; in test [5], 1.02; in [6] it was 0.055; in test [7], 1.49. Moreover, the composite z-score in [8] came to 0.56; in test [9] it was 0.917; in test [10], 2.56; in the test with Albumin (Bos taurus), 0.431; in test [12], 0.381; in test [13], 0.0161. Besides, the composite z-score in test [14] was 0.639; in [15], 2.08; in test [16], 0.165; in the test with Sam68 (KHDRBS1), 1.27; in [17], -0.457; in [18], 1.18. This molecule gave a z-score in [2] of -3.16. In addition, the composite Z-score in test [11] was 1.77 (inactive).

`[N-]=[N+]=NCc1ccccc1C[C@]1(C(=O)NCc2ccccc2)COC(c2ccc(OCCCO)cc2)=N1`: the composite z-score in test [1] is 0.953; in test [3], -0.0623; in [4] it was 0.614; in [5] it was 0.345; in test [6] it was 0.027; in test [7], 0.0483. For the same molecule, the composite z-score was -0.415 in test [8]; 1.04 in [9]; 0.188 in [10]; 0.632 in the test with Albumin (Bos taurus); 0.112 in [12]; -0.0814 in test [13]. In addition, the composite z-score in test [14] was 0.644; in [15] it was 1.89; in test [16], 0.784; in the test on Sam68 (KHDRBS1) it was 1.3; in test [17], -0.694; in test [18], 0.612. In [2], this molecule returned a z-score of -3.59. For the same molecule, in test [11], the composite Z-score was 0.452 (inactive).

In the case of `CC1CC/C=C\[C@H]2OC34C=CCN(c5ccc6ccccc6c5)C(=O)[C@H]3N(CCCCCO)C(=O)[C@@H]4C2C(=O)O1` (stereo not given in full), the composite z-score in test [1] is -2.21; in test [3], -1.64; in test [4], -0.827; in test [5] it was -0.16; in test [6] it was -0.141; in [7] it was -0.214. The composite z-score in test [8] is -0.119; in test [9] it was -1.16; in test [10], -1.28; in the test with Albumin (Bos taurus), -0.158; in test [12], -0.372; in test [13], -0.0941. The composite z-score in [14] is -0.622; in test [15], -0.357; in test [16], -0.615; with Sam68 (KHDRBS1), -1.95; in test [17] it was -1.25; in [18], -1.23. Moreover, the z-score in [2] came to 0.324. Besides, the composite Z-score in test [11] is 0.322 (inactive).

Regarding `COC(=O)c1c(CC[C@@H](CO)NC(=O)Nc2ncn[nH]2)oc(C(=O)Cc2ccccc2)c1C(=O)OC`, the composite z-score in test [1] is 0.693; in test [3], 0.506; in [4], 0.0262; in test [5], -0.828; in [6], -0.243; in test [7], 0.158. Further, the composite z-score in [8] is -0.0144; in test [9] it was -0.0045; in test [10], 0.924; with Albumin (Bos taurus), -0.145; in [12], 0.158; in [13], -0.12. For the same molecule, the composite z-score was determined as 0.768 in [14]; 3.22 in test [15]; 0.705 in test [16]; 0.885 in the test on Sam68 (KHDRBS1); 1.08 in test [17]; 1.16 in [18]. This molecule also displayed a z-score in [2] of 0.0922. Moreover, the composite Z-score in test [11] was 1 (inactive).

As to `CN1C(=O)C2C=CC(C(O)c3ccccc3)N(NC(=O)OC(C)(C)C)C2C1=O` (stereo not given), the composite z-score is 1.32 in [1]; -0.474 in [3]; 0.347 in [4]; -0.197 in test [5]; -0.1 in test [6]; -0.221 in [7]. For the same molecule, the composite z-score in [8] was 0.401; in [9], 0.452; in test [10], 0.966; with Albumin (Bos taurus) it was 0.959; in test [12] it was 0.245; in [13] it was -0.0722. Also, the composite z-score in test [14] is 0.722; in [15], 2.05; in [16] it was 0.23; in the test on Sam68 (KHDRBS1), 1.01; in test [17], -0.33; in test [18] it was 0.442. In addition, the z-score in [2] came out at 0.316. Further, the composite Z-score in test [11] was 0.0333 (inactive).

Consider `O=c1cccc(-c2ccc3ccccc3c2)o1`, for which the composite z-score in test [1] is -0.0853; in [3] it was -0.135; in test [4], -0.545; in test [5] it was 0.03; in [6] it was -0.184; in test [7], -0.136. Besides, the composite z-score in test [8] is -0.219; in test [9], 0.407; in test [10], 0.687; with Albumin (Bos taurus), -1.67; in test [12], -0.0766; in test [13], -0.115. For the same molecule, the composite z-score is -0.263 in test [14]; -0.332 in test [15]; -0.341 in [16]; -0.591 in the test on Sam68 (KHDRBS1); 0.387 in test [17]; -0.544 in test [18]. The same molecule displayed a z-score in [2] of 0.0929. Besides, the composite Z-score in test [11] was 0.19 (inactive).
